Assay results reported in PubChem BioAssay (NCI).
The panel holds about 83,000 compounds, 20% with a hit somewhere; the sample as a whole holds those more often.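 Treatment: one concentration, 48 hours, 96-well format. Scoring: percent growth, with anything below 10 considered active.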 Values without a mark were called inactive. Activity calls are given as the source filed them.

system: MOLT-4 leukemia; test: NCI-60 one-dose screen, 48 h (100 = growth as untreated, 0 = no growth, -100 = all killed); conditions: 10 µM unless noted
Protocol: Growth inhibition of the MOLT-4 human tumor cell line is measured as a screen for anti-cancer activity. Cells are grown in 96 well plates and exposed to the test compound for 48 hours. Compounds are tested at a single concentration, which is 10^-5 M for most compounds. The reported endpoint is percent growth (GI% or GIPRCNT), where numbers from 0 - 100% represent growth inhibition, and numbers from -100% - 0 represent cell death. For example, a value of 40 represents 60% growth inhibition. A value of 0 means no net growth occurred over the course of the experiment. A value of -40 indicates 40% of cells at the beginning of the experiment died by the end of the experiment. A value of -100 means all cells are dead at the end of the experiment.
NCI-60 Human Tumor Cell Lines Screen was performed using the standard one-dose NCI protocol, which is described in more detail at https://dtp.cancer.gov/discovery_development/nci-60/default.htm.
Compounds with GIPRCNT values below 10 were considered active. Activity score was based on GIPRCNT using the following formula: […]
Score is 0 for GIPRCNT values of 100 or above, 50 for GIPRCNT values of 0, and 100 for GIPRCNT values of -100.

Row | Structure (SMILES) | growth
1 | Clc1ccc(C(SCc2ccccc2)SCc2ccccc2)cc1 | 84.9%
2 | CC(CO)(CO)C(=O)O | 108%
3 | O=[n+]1ccn([O-])c2ccccc21 | 102%
4 | OCCOc1ccc(-c2cc(-c3ccccn3)nc(-c3ccccn3)c2)cc1 | -6.16% (active)
5 | Cc1ccc(Cc2ccc(C)cc2)cc1 | 97.2%
6 | O=C1C=C[C@H](O)[C@@]2(CO)O[C@@H]12 | 26.9%
7 | Cc1[nH]n(-c2ccccc2)c(=O)c1C=NC(=S)C(N)=S | 102%
8 | S=CN1CCCCC1 | 109%
9 | O=C(Nc1ccccc1)c1ccco1 | 93.5%
10 | CCOc1ccc(NC(=S)N2CCC(CCCC3CCN(C(=S)Nc4ccc(OCC)cc4)CC3)CC2)cc1 | 73.7%
11 | C1Cc2onc(-c3noc4c3CCC4)c2C1 | 110%
12 | O=C(OCC1CCCO1)c1ccc([N+](=O)[O-])cc1 (stereo not given) | 101%
13 | CCC(=O)C1C(=O)c2ccccc2C1=O | 136%
14 | Cc1[nH]nc(C(N)=O)c1[N+](=O)[O-] | 109%
15 | O=C(O)CSCC(=O)Nc1cc(C(F)(F)F)ccc1Cl | 109%
16 | CCCCCCCCCc1ccc(OC(C)=O)cc1 | 108%
17 | CC(=O)OCC1OC(n2cnc3c(=S)nc(N)[nH]c32)C(OC(C)=O)C1OC(C)=O (stereo not given) | 2.42% (active)
18 | CC(=O)NNC(=S)/N=C\C(C(=O)c1ccccc1)=C(/O)c1ccccc1 | 93%
19 | COC1OC(CO)C(OC)C(O)C1O (stereo not given) | 98.6%
20 | COc1cccc(C(=O)NNC(=O)c2cccc3ccccc23)c1 | 98.8%

Row | Structure (SMILES) | growth
21 | FC(F)(F)c1cc(NC2=NCCN=C(Nc3cc(C(F)(F)F)cc(C(F)(F)F)c3)SS2)cc(C(F)(F)F)c1 | 51.2%
22 | C=CCS(C)(=O)=O | 109%
23 | Nc1c(O)c(S(=O)(=O)O)c(O)c2c1C(=O)c1ccccc1C2=O | 5.87% (active)
24 | C/C(=N\Nc1ccc([N+](=O)[O-])cc1[N+](=O)[O-])c1ccc(Br)cc1 | 104%
25 | O=c1n(CC2CO2)c(=O)n(CC2CO2)n1CC1CO1 (stereo not given) | 19.2%
26 | C=CC(C)C(C)(C)O (stereo not given) | 95.2%
27 | CC(=O)c1ccc(C)cc1 | 107%
28 | CN(C(=S)S(=O)(=O)C12CC3CC(CC(C3)C1)C2)c1ccccc1 | 11.9%
29 | CCOC(=O)CO | 86.4%
30 | O=C1NC(=O)/C(=C\c2ccncc2)N1 | 111%
31 | C=CCC(OC(C)=O)c1ccc(C(C)C)cc1 (stereo not given) | 105%
32 | Cc1ccc(C2CCCCC2)cc1Br | 110%
33 | NNc1ncccn1 | 110%
34 | COc1c(CNC(=O)CCl)cc2[nH]c(C)cc2c1CNC(=O)CCl | 51%
35 | COc1cccc(C(=O)O)c1OC | 110%
36 | COC1OC(C(COC(C)=O)OC(C)=O)C(OC(C)=O)C(OC(C)=O)C1OC(C)=O (stereo not given) | 93.5%
37 | CCOC(=O)/C(C)=C\c1ccc(OC)c(OC)c1 | 94.5%
38 | O=C(CCl)Nc1ccccc1SCc1cc(Cl)cc2c1OCOC2 | 50.7%
39 | NC(CSSCC(N)C(=O)O)C(=O)O (stereo not given) | -9.51% (active)
40 | Cc1c(-c2ccc(C3CCCCC3)cc2)nc2ccc(F)cc2c1C(=O)O | 15.2%
